Test results taken from PubChem BioAssay (EPA / NIEHS).
Several values for one entry are separate records, joined by “and”; a condition that tells them apart may be missing. Equal values may be shown once. Where a structure was tested more than once in an assay, its records may differ in their call. Activity calls are given as the source filed them. Rule for the calls: active = hit-call score of the fitted dose curve at least 0.9, where 1 is the maximum; inactive = score below 0.9.

Key:
[1] = Tanguay_ZF_120hpf_CRAN: Oregon State University Tanguay Lab 120 Hour Post-fertilization zebrafish Assay for Craniofacial Malformation (AID 2284397)
Protocol: Tanguay_ZF_120hpf is a whole embryo, multiplexed endpoint assay using zebrafish larvae exposed for 120 hours post fertilization on a 96-well plate.Tanguay_ZF_120hpf_CRAN is one of one assay component(s) measured or calculated from the Tanguay_ZF_120hpf assay. It is designed to make measurements of zebrafish development as detected with brightfield microscopy of developing zebrafish embryos.Data from the assay component Tanguay_ZF_120hpf_CRAN was analyzed into 1 assay endpoints. This assay endpoint, Tanguay_ZF_120hpf_CRAN, was analyzed in the positive analysis fitting direction relative to DMSO as the negative control and baseline of activity. Using a type of morphology reporter, gain-of-signal activity can be used to understand changes in developmentals as they relate to the whole embryo. To generalize the intended target to other relatable targets, this assay endpoint is annotated to the zebrafish development intended target family, where the subfamily is craniofacial morphogenesis.
Zebrafish husbandry: Tropical 5D wild-type adult zebrafish were housed in at an approximate density of 1000 per 100 gallon tank at the Sinnhuber Aquatic Research Laboratory, Oregon State University, Corvallis, OR. […] At 24 hpf, embryos were assessed for photomotor response using a custom photomotor response analysis tool (PRAT) and for developmental toxicity endpoints (MO24: mortality at 24 hpf, DP: developmental progression, SM: spontaneous movement, and NC: notochord distortion). At 120 hpf, locomotor activity was measured using Viewpoint Zebralab and assessed for 13 endpoints. Zebrafish acquisition and analysis program (ZAAP), a custom program designed to inventory, acquire, and manage zebrafish data, was used to collect developmental endpoints as either present or absent (i.e., binary responses were recorded). If mortality occurred for an embryo (at either 24 or 120 hpf), the non-mortality endpoints were not measured.

[2] = Tanguay_ZF_120hpf_AXIS: Oregon State University Tanguay Lab 120 Hour Post-fertilization zebrafish Assay for Axial Malformation (AID 2284398)
Procedure, shortened: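 Scoring was binary (present or absent) for body-axis defects, judged by brightfield imaging at 120 hpf in surviving larvae. Exposure was static at 28C from 6 hpf in chorion-free 5D wild-type embryos, with 0.64% DMSO vehicle.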

[3] = Tanguay_ZF_120hpf_MORT: Oregon State University Tanguay Lab 120 Hour Post-fertilization zebrafish Assay for Mortality (AID 2284399)
Procedure, shortened: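 Mortality, recorded present/absent via brightfield imaging at 24 and 120 hpf, in 5D zebrafish embryos exposed statically from 6 hpf after pronase chorion removal. Exposure at 28C, 0.64% DMSO vehicle, DMSO baseline.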

[4] = Tanguay_ZF_120hpf_EDEM: Oregon State University Tanguay Lab 120 Hour Post-fertilization zebrafish Assay for Edema Malformation (AID 2284400)
Procedure, shortened: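 Edema recorded as a binary endpoint under brightfield at 120 hpf, excluding embryos that died. Exposure was static, sealed, 28C, from 6 hpf in dechorionated wild-type larvae, final DMSO 0.64%, DMSO as baseline.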

[5] = Tanguay_ZF_120hpf_BRN: Oregon State University Tanguay Lab 120 Hour Post-fertilization zebrafish Assay for Brain Region Malformation (AID 2284402)
Procedure, shortened: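 Binary brightfield scoring of brain malformation at 120 hpf in 5D wild-type larvae, chorion removed with pronase at 4 hpf. Static exposure began at 6 hpf, 28C, sealed plates, DMSO 0.64% (vol/vol) as vehicle baseline.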

[6] = Tanguay_ZF_120hpf_TCHR: Oregon State University Tanguay Lab 120 Hour Post-fertilization zebrafish Assay for Touch Responsive (AID 2284403)
Procedure, shortened: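 Binary touch-response calls are made at 120 hpf in 5D wild-type zebrafish larvae. These larvae were dechorionated with pronase and exposed singly from 6 hpf in sealed, dark plates at 28 °C with 0.64% DMSO final; dead embryos are excluded.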

[7] = Tanguay_ZF_120hpf_ANY: Oregon State University Tanguay Lab 120 Hour Post-fertilization zebrafish Assay for Any Mortality and Malformation (AID 2284404)
Procedure, shortened: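 Dechorionated Tropical 5D wild-type embryos, one per well from 6 hpf, static exposure in sealed, dark plates at 28C until 120 hpf, 0.64% DMSO final. Brightfield scoring of mortality and malformations as binary presence/absence, pooling 13 morphology endpoints.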

[8] = CCTE_Padilla_ZF_Score.Craniofacial: CCTE's 144 Hour Post-fertilization zebrafish Assay Score for Craniofacial Malformation, Padilla Lab (AID 2284405)
Procedure, shortened: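 Craniofacial defects were scored at 6 dpf by two blinded observers using stereomicroscopy. Exposure of wild-type embryos began at 6–8 hpf in sealed wells of 10% Hanks' solution at 26C, with chemical removed by rinsing at 5 dpf.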

[9] = CCTE_Padilla_ZF_Score.Edema: CCTE's 144 Hour Post-fertilization zebrafish Assay Score for Edema Malformation, Padilla Lab (AID 2284406)
Procedure, shortened: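 Edema scored at 6 dpf by two blinded observers under a stereo microscope, in single outbred wild-type larvae exposed from 6-8 hpf in sealed wells (Hanks', 26C, 14:10 h light) and chemical-free after a 5 dpf rinse.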

[10] = CCTE_Padilla_ZF_Score.Spine: CCTE's 144 Hour Post-fertilization zebrafish Assay Score for Spine Malformation, Padilla Lab (AID 2284407)
Procedure, shortened: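 Spine malformation scored at 6 dpf by two independent blinded observers under stereomicroscope, after static sealed exposure from 6–8 hpf at 26C in Hanks' solution with rinse on 5 dpf. Positive-direction fit against DMSO control.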

Measured: AC50

OCCC(F)(F)C(F)(F)C(F)(F)C(F)(F)C(F)(F)C(F)(F)F
active: [8] 30.1 µM | [9] 16.5 µM
inactive: [1] | [2] | [3] | [4] | [5] | [6] | [7] | [10]

NCC(F)(F)C(F)(F)C(F)(F)C(F)(F)C(F)(F)C(F)(F)C(F)(F)F
inactive: [8] | [9] | [10]

FC(F)(I)C(F)(F)C(F)(F)C(F)(F)C(F)(F)C(F)(F)I
active: [8] 34.5 µM and 26.6 µM | [9] 19.1 µM and 5.34 µM | [10] 6.93 µM
inactive: [10]

C=C(C)C(=O)OCCC(F)(F)C(F)(F)C(F)(F)C(F)(F)C(F)(F)C(F)(F)F
inactive: [1] | [2] | [3] | [4] | [5] | [6] | [7] | [8] | [9] | [10]

OCCC(F)(F)C(F)(F)C(F)(F)C(F)(F)C(F)(F)C(F)(F)C(F)(F)C(F)(F)F
inactive: [1] | [2] | [3] | [4] | [5] | [6] | [7] | [8] | [9] | [10]
